Rows were chosen to be rich in hits. Some 3% of all compounds tested hit in one or more screens of this group.
PAFAH1B2 FP inh: PAFAH1B2 enzyme inhibitors, primary screen, biochemical, fluorescence polarization, human | Platelet-activating factor acetylhydrolase IB subunit alpha2 (Homo sapiens), P68402 | recombinant PAFAH1B2, FP-rhodamine activity probe | inhibition, % at 3.39 µM | hit rate 1.2% among 340,000;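 active = inhibition above the mean of all tested compounds plus 3 SD, cut at about 24% in these data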;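 also: 0% = enzyme with DMSO and 100% = wells lacking PAFAH1B2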
ATG4B inhibitor: ATG4B protease inhibitors, primary screen, biochemical, fluorescence, uHTS; ATG4B cleavage of LC3-PLA2, NBD-HPC fluorescence, 1 h; AID 504462, 2011; hit rate 0.51% among 340,000; inhibition, % at 8.33 µM; in the data active = inhibition above about 40%
PAFAH1B3 inh: PAFAH1B3 enzyme inhibitors, primary screen, biochemical, fluorescence polarization, human; inhibition, % at 3.39 µM; AID 492972, 2010; Platelet-activating factor acetylhydrolase IB subunit alpha1 (Homo sapiens), Q15102; recombinant PAFAH1B3, FP-rhodamine probe; hit rate 0.28% among 340,000;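 active = inhibition above the screen-wide average of all tested compounds plus 3 SD, cut at about 25% in these data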;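 also: 0% = enzyme with DMSO only and 100% = wells lacking PAFAH1B3 protein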
PAFAH2 FP inh: PAFAH2 enzyme inhibitors, primary screen, biochemical, fluorescence polarization, human. recombinant PAFAH2, FP-rhodamine activity probe. hit rate 0.99% among 340,000. inhibition, % at 3.39 µM. AID 492956, 2010. Platelet-activating factor acetylhydrolase 2, cytoplasmic (Homo sapiens), Q99487;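 active = inhibition above the mean over all tested compounds plus 3 SD, cut at about 30% in these data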;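 also: inhibitors block probe labeling of enzyme so polarization drops; 0% = enzyme with DMSO and 100% = wells lacking PAFAH2 protein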
DAGLB inh: DAGLB lipase inhibitors, primary screen, biochemical, fluorescence, HTS | HEK293T DAGLB membrane lysate, EnzChek fluorogenic substrate | inhibition, % at 5.17 µM | hit rate 0.059% among 340,000 | AID 504411, 2011; in the data active = inhibition above about 34%;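 also: 0% = enzyme with vehicle and 100% = wells lacking enzyme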
Target sequence (Q8NCG7 whole entry, looked up): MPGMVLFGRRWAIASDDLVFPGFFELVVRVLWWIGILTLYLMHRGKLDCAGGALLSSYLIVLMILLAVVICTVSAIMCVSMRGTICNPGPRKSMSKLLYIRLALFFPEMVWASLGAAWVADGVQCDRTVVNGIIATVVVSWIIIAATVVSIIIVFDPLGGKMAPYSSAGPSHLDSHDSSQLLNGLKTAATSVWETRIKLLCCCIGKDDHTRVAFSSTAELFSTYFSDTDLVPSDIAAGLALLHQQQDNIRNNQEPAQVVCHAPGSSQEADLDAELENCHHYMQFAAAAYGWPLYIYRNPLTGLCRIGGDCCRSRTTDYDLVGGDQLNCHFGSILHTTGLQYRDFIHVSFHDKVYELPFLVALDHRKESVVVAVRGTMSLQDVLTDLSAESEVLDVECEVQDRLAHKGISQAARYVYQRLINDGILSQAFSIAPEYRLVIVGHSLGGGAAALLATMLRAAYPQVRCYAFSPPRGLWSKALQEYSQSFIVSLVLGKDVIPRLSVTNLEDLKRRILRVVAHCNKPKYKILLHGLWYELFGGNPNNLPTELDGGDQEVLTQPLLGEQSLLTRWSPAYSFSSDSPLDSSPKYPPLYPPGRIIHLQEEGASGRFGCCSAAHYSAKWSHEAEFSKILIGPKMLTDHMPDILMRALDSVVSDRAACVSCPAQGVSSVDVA
pPAFAH FP inh: pPAFAH enzyme inhibitors, primary screen, biochemical, fluorescence polarization, human; Platelet-activating factor acetylhydrolase (Homo sapiens), Q13093; recombinant pPAFAH, FP-rhodamine probe fluorescence polarization; inhibition, % at 3.39 µM; hit rate 1.5% among 330,000;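 active = inhibition above the mean inhibition across the screen plus 3 SD, cut at about 25% in these data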;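 also: inhibitors block binding of the rhodamine activity-based probe so polarization drops; 0% = enzyme with DMSO and 100% = wells lacking pPAFAH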
PAFAH2 confirm: PAFAH2 enzyme inhibitors, confirmation, biochemical, fluorescence polarization, human. shares compounds with PAFAH2 FP inh. recombinant PAFAH2, FP-rhodamine activity probe. inhibition, % at 3.39 µM. hit rate 65% among 2,300;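 active = mean inhibition over three repeats above a set limit taken from the earlier primary screen, cut at about 30% in these data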;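 also: inhibitor blocks binding of rhodamine activity probe so polarization falls; 0% = enzyme with DMSO and 100% = wells lacking PAFAH2 protein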
An asterisk follows results filed as active; . = no result shown.

SMILES	PAFAH1B2 FP inh	ATG4B inhibitor	PAFAH1B3 inh	PAFAH2 FP inh	DAGLB inh	pPAFAH FP inh	PAFAH2 confirm
CN(C)S(=O)(=O)c1cccc(NC(=O)COc2cccc3ccccc23)c1	-1.3	-14.1	6.7	-11.4	-4.3	.	.
O=C(COC(=O)c1ccc2ncsc2c1)NCc1ccccc1Cl	7.6	36.7	2.9	83.5*	-3.4	-0.4	67.4*
COc1ccc(C(=O)OCC(=O)NCC2CCCO2)c(F)c1 (stereo not drawn)	3.5	-2.2	3.9	37.9*	0.8	8.5	33.6*
Cc1ccc(C(=O)OCC(=O)Nc2cccc(S(=O)(=O)N3CCCCC3)c2)o1	2.8	-2.7	0.7	41.6*	-3.5	6.2	26.5
CC1CCCC(C)N1CCOc1cc(N)ccc1C#N (stereo not drawn)	-0.7	-6.8	-0.1	-1.1	-0.1	.	.
O=C(NCc1cccc(OC(F)(F)F)c1)c1cccc2c1C(=O)c1ccc(-c3ccc(F)cc3OCc3ccccc3)cc1S2(=O)=O	-8.9	0.7	-8.3	-9.6	-1.6	14.5	.
O=C(Nc1nnc(SCc2ccccc2Cl)s1)C1COc2ccccc2O1 (stereo not drawn)	11.2	40.0	5.3	52.4*	8.9	5.4	40.9*
N#Cc1ccc(NC(=O)COC(=O)c2ccc(F)c(S(=O)(=O)N3CCOCC3)c2)cc1	0.8	-4.0	10.4	48.0*	-2.5	7.3	38.7*
O=C(COC(=O)c1ccccc1O)Nc1ncc(Cl)cc1Cl	5.5	-15.2	-0.4	32.6*	1.2	13.4	20.4
Cc1ccsc1C(=O)OCC(=O)Nc1cccc(S(=O)(=O)NC2=NCCCCC2)c1	4.7	-9.0	3.6	45.6*	-0.6	3.1	32.6*
O=C(COC(=O)c1cccs1)NCC1CCCO1 (stereo not drawn)	2.9	-1.8	0.1	35.4*	1.4	4.7	15.6
COc1ccc(NC(=O)COC(=O)/C=C/c2ccc(OC)c(S(=O)(=O)N3CCOCC3)c2)cc1	-1.1	-8.3	3.5	61.8*	-0.9	1.9	58.0*
COCCNC(=O)COC(=O)c1ccc(OCC(=O)Nc2ccccc2OC)c(OC)c1	2.7	-2.4	11.9	32.2*	1.9	1.4	19.4
Cc1cc(=O)[nH]c(SCC(=O)NN(c2ccccc2)c2ccccc2)n1	12.7	-4.1	11.5	-2.3	1.0	4.4	.
O=[N+]([O-])c1ccc(C=Nc2cccc3ccccc23)s1	9.3	0.4	15.3	65.7*	1.2	7.1	8.2
COc1ccc(NC(=O)CSc2nnnn2C2CCCCC2)cc1	-0.1	-3.6	-0.3	1.6	-4.0	1.1	.
O=C(CC12CC3CC(CC(C3)C1)C2)NCC(=O)N1CCCC1	8.4	-1.0	0.5	75.3*	-3.7	12.6	70.6*
O=C(NC(C(=O)N/N=C/c1ccccc1)c1n[nH]c(=O)c2ccccc12)c1ccccc1 (stereo not drawn)	2.0	-20.7	5.3	4.9	31.8	3.3	.
Cc1ccccc1C(=O)NNC(=O)C12CC3CC(CC(C3)C1)C2	9.0	-10.1	0.9	0.4	1.3	0.3	.
COc1ccccc1OCc1ccc(C(=O)Nc2cc(OC)c(OC)c(OC)c2)o1	4.3	-5.2	5.4	3.1	0.1	.	.
O=C1CC2(CCN(C(=O)c3ccc(F)c(F)c3)CC2)Oc2ccccc21	-0.1	2.5	-0.2	2.3	2.9	-4.8	.
CCCc1cc(=O)oc2c3c(cc(OCC(=O)N[C@@H](CSC)C(=O)O)c12)OC(C)(C)CC3	10.3	4.5	2.8	33.9*	2.8	.	28.0
N/C(=N\OC(=O)c1ccc2c(c1)OCO2)c1ccc(Cl)cc1	-4.4	-17.5	8.7	33.1*	-1.9	2.7	30.4*
O=C1C(=O)N(CCCN2CCOCC2)C(c2ccc(F)cc2)/C1=C(\O)c1ccc2c(c1)OCCO2 (stereo not drawn)	4.4	3.8	1.0	48.4*	2.5	2.4	2.6

Source: PubChem BioAssay (several laboratories)
